Test results from PubChem BioAssay (NCI).
This is part of a sample that, as a whole, favours compounds with a hit. Of some 83,000 tested, about 20% had one in any assay.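 Cells were grown in 96-well plates and exposed to the test compound at a single concentration for 48 hours; results are reported as percent growth, with values below 10 considered active.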 Values without a mark were called inactive. The source made the active and inactive calls.

Tested on: NCI-H522 lung
Experiment: NCI-60 one-dose screen, 48 h (100 = growth as untreated, 0 = no growth, -100 = all killed)
Conditions: 10 µM unless noted

Row | SMILES | growth
1 | COc1ccc(-c2cn(-c3cc(OC)c(OC)c(OC)c3)c(=O)n2C(C)=O)cc1 | 73.5%
2 | O=C1NC(=O)c2c1c1c3ccccc3ccc1c1[nH]c3ccc(Br)cc3c21 | 20.1%
3 | O=C(Cn1c2c(c3ccccc31)CCCC2)Nc1ccc(-c2nc3ccccc3s2)cc1 | 94.9%
4 | COc1ccc(C/C(C)=C(/c2ccc(OCCN3CCCCC3)cc2)c2ccc(OC(=O)NCc3ccccc3)cc2)cc1 | -80.9% (active)
5 | CC(C)OC(=O)c1ccc2[nH]c(O)c(C(=Nc3ccc(N(C)C(=O)CN4CCN(C)CC4)cc3)c3ccccc3)c2c1 | -60.6% (active)
6 | COc1cc(N2C(=O)[C@H](O)C2c2ccc(SC)cc2)cc(OC)c1OC (stereo not given in full) | -19.8% (active)
7 | CCCCOC(=O)OCc1cc(=O)c(O)co1 | 91.1%
8 | COc1ccc(C2=Nc3c/c(=C\c4c(O)[nH]c5ccc(Cl)cc45)ccc3=N2)cc1 | 29.3%
9 | O=C(Nc1cccc([N+](=O)[O-])c1)c1cc2ccccc2cc1O | -3.91% (active)
10 | O=C(/C=C/c1cn(-c2ccccc2)nc1-c1ccc([N+](=O)[O-])cc1)c1ccc(Cl)cc1 | 23.3%
11 | CC(C)CCC[C@@H](C)[C@H]1CC[C@H]2[C@@H]3CC=C4C[C@@H](C(C(=O)O)C(=O)O)CC[C@]4(C)[C@H]3CC[C@]12C | -28.7% (active)
12 | CN(C)CCNC(=O)c1cccc(-c2cnc3ccc(-c4ccc5c(c4)OCO5)nn23)c1 | 87.7%
13 | N#Cc1c(-c2ccc(Cl)cc2)nc(SCC(=O)NC2=NN=C(c3ccccc3)CS2)[nH]c1=O | 66.4%
14 | Cc1ccc2c3c(c(=O)[nH]c2c1)C1(C(C#N)=C(N)O3)c2cc(Br)ccc2-c2ccc(Br)cc21 | -8.2% (active)
15 | CCCCCCC1(C)NCCO1 (stereo not given) | 100%
16 | COc1cc(CNS(=O)(=O)c2ccc(C)cc2)ccc1OCc1cn(-c2ccc(F)cc2)nn1 | 75.8%
17 | Cc1cc(N)c2cc(NC(=O)/C=C\c3ccccc3Cl)ccc2n1 | -70.7% (active)
18 | CCOC(=O)C(=Cc1cccc(Br)c1)C(=O)OCC | 23.9%
19 | COc1cc(NC(C)CCCNC(C)C)c2ncccc2c1OC (stereo not given) | 69.6%
20 | COc1ccc2cc(-c3ccc(NC(C)=O)c(=O)o3)ccc2c1 | 78.8%

Row | SMILES | growth
21 | COc1cc(CNS(=O)(=O)c2ccc(C)cc2)ccc1OCc1cn(-c2ccc(Br)cc2)nn1 | 91.8%
22 | O=S(=O)(NCCNc1cc(-c2c(-c3cccc(O)c3)nc3sccn23)ccn1)c1ccc(C(F)(F)F)cc1 | 38.1%
23 | COc1ccc(/C=N/C2=C(C#N)C(c3cccc(Cl)c3)c3c(ccc4ccccc34)O2)cc1 (stereo not given) | 3.61% (active)
24 | N#CC1C=CN(CC(N)=O)c2ccc3cccnc3c21 (stereo not given) | 85.6%
25 | COc1ccc2c(c1)[n+]([O-])c(C(=O)/C=C/C=C(\Cl)c1cc(OC)c(OC)c(OC)c1)c(C)[n+]2[O-] | 56.6%
26 | O=S(=O)(Nc1ccc(Cl)cc1)c1ccc(-c2cnc(C3CC3)o2)cc1 | 11.4%
27 | Cc1nc2c(=O)[nH]c(SCC(=O)Nc3cccc(F)c3)nc2[nH]c1=O | 96.1%
28 | Nc1nc2c([nH]1)c1[nH]c3ccccc3c1c1[nH]c3ccccc3c21 | 26.4%
29 | O=C(Cn1cc(CN2CCCCCC2)nn1)Nc1ccc2c(ccn2Cc2ccccc2)c1 | 86.9%
30 | O=C(Nc1cc(Cl)ccc1O)c1ccc(Nc2ccnc(C(F)(F)F)c2)cc1 | 23.7%
31 | COc1cccc(NC(=O)Cn2cc(CN3CCN(c4ccnc5cc(Cl)ccc45)CC3)nn2)c1 | 80.6%
32 | CC(C)(C)n1cc(-c2ccnc(NCCNS(=O)(=O)c3cccc4ccccc34)c2)c(-c2cccc(F)c2)n1 | -38.9% (active)
33 | C/C(Nc1ccc(Cl)c(Cl)c1)=C1\CCOC1=O | 58%
34 | Cc1c(-c2nc3ccc(F)cc3c(=O)[nH]2)c2ccccc2n1C | 42%
35 | CC(C)n1cnc2c(=S)nc[nH]c21 | 105%
36 | Oc1c(Cl)cc(Cl)c2ccc(Cn3cc(-c4cc(C(F)(F)F)cc(C(F)(F)F)c4)nn3)nc12 | -39.4% (active)
37 | COC(=O)c1c2c(c[n+]([O-])c1C)C(=O)C(NCc1ccccc1)=CC2=O | -30.5% (active)
38 | COc1ccc2[nH]cc(-c3nc(-c4cn(C)c5c(Cl)nccc45)cs3)c2c1 | 13.9%
39 | Clc1ccc(CNc2c3ccccc3nc3ccccc23)cc1 | 66.5%
40 | CCOC(=O)c1cc(-c2ccc([N+](=O)[O-])cc2)n(-c2ccc(C(=O)O)c(O)c2)c1C | 9.5% (active)

Tested on: A549/ATCC NSCLC
Experiment: as above
Conditions: 10 µM unless noted

Row | SMILES | growth
41 | COc1ccc(-c2cn(-c3cc(OC)c(OC)c(OC)c3)c(=O)n2C(C)=O)cc1 | 91.8%
42 | O=C1NC(=O)c2c1c1c3ccccc3ccc1c1[nH]c3ccc(Br)cc3c21 | 18.8%
43 | O=C(Cn1c2c(c3ccccc31)CCCC2)Nc1ccc(-c2nc3ccccc3s2)cc1 | 105%
44 | COc1ccc(C/C(C)=C(/c2ccc(OCCN3CCCCC3)cc2)c2ccc(OC(=O)NCc3ccccc3)cc2)cc1 | -93.4% (active)
45 | CC(C)OC(=O)c1ccc2[nH]c(O)c(C(=Nc3ccc(N(C)C(=O)CN4CCN(C)CC4)cc3)c3ccccc3)c2c1 | -46.7% (active)
46 | COc1cc(N2C(=O)[C@H](O)C2c2ccc(SC)cc2)cc(OC)c1OC (stereo not given in full) | 17%
47 | CCCCOC(=O)OCc1cc(=O)c(O)co1 | 102%
48 | COc1ccc(C2=Nc3c/c(=C\c4c(O)[nH]c5ccc(Cl)cc45)ccc3=N2)cc1 | 62.5%
49 | O=C(Nc1cccc([N+](=O)[O-])c1)c1cc2ccccc2cc1O | 11.1%
50 | O=C(/C=C/c1cn(-c2ccccc2)nc1-c1ccc([N+](=O)[O-])cc1)c1ccc(Cl)cc1 | 61.8%
51 | CC(C)CCC[C@@H](C)[C@H]1CC[C@H]2[C@@H]3CC=C4C[C@@H](C(C(=O)O)C(=O)O)CC[C@]4(C)[C@H]3CC[C@]12C | -51.7% (active)
52 | CN(C)CCNC(=O)c1cccc(-c2cnc3ccc(-c4ccc5c(c4)OCO5)nn23)c1 | 87%
53 | N#Cc1c(-c2ccc(Cl)cc2)nc(SCC(=O)NC2=NN=C(c3ccccc3)CS2)[nH]c1=O | 90.6%
54 | Cc1ccc2c3c(c(=O)[nH]c2c1)C1(C(C#N)=C(N)O3)c2cc(Br)ccc2-c2ccc(Br)cc21 | -42.4% (active)
55 | CCCCCCC1(C)NCCO1 (stereo not given) | 99.4%
56 | COc1cc(CNS(=O)(=O)c2ccc(C)cc2)ccc1OCc1cn(-c2ccc(F)cc2)nn1 | 93.8%
57 | Cc1cc(N)c2cc(NC(=O)/C=C\c3ccccc3Cl)ccc2n1 | -43.5% (active)
58 | CCOC(=O)C(=Cc1cccc(Br)c1)C(=O)OCC | 41.8%
59 | COc1cc(NC(C)CCCNC(C)C)c2ncccc2c1OC (stereo not given) | 102%
60 | COc1ccc2cc(-c3ccc(NC(C)=O)c(=O)o3)ccc2c1 | 87.5%

Row | SMILES | growth
61 | COc1cc(CNS(=O)(=O)c2ccc(C)cc2)ccc1OCc1cn(-c2ccc(Br)cc2)nn1 | 99.5%
62 | O=S(=O)(NCCNc1cc(-c2c(-c3cccc(O)c3)nc3sccn23)ccn1)c1ccc(C(F)(F)F)cc1 | 28.6%
63 | COc1ccc(/C=N/C2=C(C#N)C(c3cccc(Cl)c3)c3c(ccc4ccccc34)O2)cc1 (stereo not given) | 44.9%
64 | N#CC1C=CN(CC(N)=O)c2ccc3cccnc3c21 (stereo not given) | 88.9%
65 | COc1ccc2c(c1)[n+]([O-])c(C(=O)/C=C/C=C(\Cl)c1cc(OC)c(OC)c(OC)c1)c(C)[n+]2[O-] | 98.4%
66 | O=S(=O)(Nc1ccc(Cl)cc1)c1ccc(-c2cnc(C3CC3)o2)cc1 | 40.4%
67 | Cc1nc2c(=O)[nH]c(SCC(=O)Nc3cccc(F)c3)nc2[nH]c1=O | 106%
68 | Nc1nc2c([nH]1)c1[nH]c3ccccc3c1c1[nH]c3ccccc3c21 | 85.5%
69 | O=C(Cn1cc(CN2CCCCCC2)nn1)Nc1ccc2c(ccn2Cc2ccccc2)c1 | 92.3%
70 | O=C(Nc1cc(Cl)ccc1O)c1ccc(Nc2ccnc(C(F)(F)F)c2)cc1 | 36.5%
71 | COc1cccc(NC(=O)Cn2cc(CN3CCN(c4ccnc5cc(Cl)ccc45)CC3)nn2)c1 | 87.9%
72 | CC(C)(C)n1cc(-c2ccnc(NCCNS(=O)(=O)c3cccc4ccccc34)c2)c(-c2cccc(F)c2)n1 | 16.3%
73 | C/C(Nc1ccc(Cl)c(Cl)c1)=C1\CCOC1=O | 88.6%
74 | Cc1c(-c2nc3ccc(F)cc3c(=O)[nH]2)c2ccccc2n1C | 46.4%
75 | CC(C)n1cnc2c(=S)nc[nH]c21 | 126%
76 | Oc1c(Cl)cc(Cl)c2ccc(Cn3cc(-c4cc(C(F)(F)F)cc(C(F)(F)F)c4)nn3)nc12 | 95.5%
77 | COC(=O)c1c2c(c[n+]([O-])c1C)C(=O)C(NCc1ccccc1)=CC2=O | -19.8% (active)
78 | COc1ccc2[nH]cc(-c3nc(-c4cn(C)c5c(Cl)nccc45)cs3)c2c1 | 33.8%
79 | Clc1ccc(CNc2c3ccccc3nc3ccccc23)cc1 | 39.3%
80 | CCOC(=O)c1cc(-c2ccc([N+](=O)[O-])cc2)n(-c2ccc(C(=O)O)c(O)c2)c1C | 47.7%
